Experimental data published in PubChem BioAssay AID463173 (ICCB-Longwood Screening Facility, Harvard Medical School, 2010).
Hit rate of the full screen: of about 52,000 compounds, about 1,700 (3.3%) were called active. This is one part of a sample in which actives are shown more often than they occur. A number with no mark means an inactive call. Rule as the data show it: active = survival mostly below about 52% (no sharp cut-off); inactive = mostly above about 56%.

Tested on: Wild type
Assay: growth inhibition of S. aureus wild type versus tarO mutant, primary screen, teichoic acid synthesis inhibitors, RN4220, OD600 (AID 463173)
Conditions: S. aureus RN4220 wild type/DeltatarO growth, OD600, 18 h, stronger effect = lower value, screened at 18.75 µg/mL (by protocol)

| Structure (SMILES) | survival |
| --- | --- |
| Cc1cccc(OC(C)C(=O)N2CCC(c3nc4ccccc4o3)CC2)c1C (stereo unspecified) | 74% |
| Cc1ccnc(NS(=O)(=O)c2cc(-c3cc(C)no3)ccc2C)c1 | 78% |
| Cc1cccn2c(=O)c3cc(C(=O)NCC(C)C)sc3nc12 | 80% |
| N#Cc1cccc(NC(=O)C2CCN(c3cnccn3)CC2)c1 | 105% |
| CC(C)(C)C1CCc2c(sc(NC(=O)c3ccco3)c2C(=O)Nc2ccccc2Cl)C1 (stereo unspecified) | 108% |
| Cn1nnc2c(N3CCN(c4ccccc4)CC3)ncnc21 | 88% |
| Cc1ccc(NC(=O)Cn2cc(S(=O)(=O)N3CCCC3)c(S(=O)(=O)N3CCCC3)c2)cc1F | 126% |
| CCN(Cc1ccccc1)Cc1c(O)ccc2c(=O)c(-c3ccccc3Cl)coc12 | 73% |
| O=C(NCc1cccnc1)c1cn(C2CC2)c2cc(N3CCN(C(=O)c4cccc(Cl)c4)CC3)c(F)cc2c1=O | 0% (active) |
| Cc1cc2nn(-c3ccccc3)nc2cc1NC(=O)c1cccc2c(Cl)cccc12 | 70% |
| COc1ccc(CC(=O)Nc2ccc(-c3nc4ccccc4s3)c(C)c2)cc1OC | 10% (active) |
| Cc1cc(C)c2nc(N(Cc3cccnc3)C(=O)c3ccc(S(=O)(=O)N(C)C)cc3)sc2c1 | 57% |
| O=C(NCc1ccco1)c1ccc2c(c1)N(Cc1ccc(Cl)cc1)C(=O)c1ccccc1S2=O (stereo unspecified) | 165% |
| CCOC(=O)c1cnc2c(ccc3ccccc32)c1Nc1ccc(OC)cc1OC | 6% (active) |
| Cc1ccc(CNC(=O)CCCN2C(=O)CCn3nc(-c4cn(C)c5ccccc45)cc32)cc1 | 76% |
| O=C(Cn1c(=O)n(-c2ccccc2)c(=O)c2c3c(sc21)CCC3)c1ccc(Br)cc1 | 87% |
| COc1ccc(CNc2nc(-c3ccc(Cl)cc3)nn2S(=O)(=O)c2ccc(C)cc2)cc1 | 64% |
| Cc1ccc(CNC(=O)c2c(Nc3ccccc3C)sc(C(=O)c3ccc(F)cc3)c2N)cc1 | -3% (active) |
| CC(C)c1ccc(NS(=O)(=O)c2ccc3nc(-c4ccccc4)[nH]c3c2)cc1 | 63% |
| CCOC(=O)c1cccc(NC(=O)NCCc2c(C)nn(C)c2C)c1 | 63% |
| CCCNC(=O)c1ccc2nc(CCc3ccccc3)oc2c1 | 73% |
| CCC1Oc2ccccc2N(CC(=O)NCc2ccc(C)cc2)C1=O (stereo unspecified) | 77% |
| CC1(C)CC(NC(=O)NCc2ccc3c(c2)OCO3)CC(C)(CNC(=O)NCc2ccc3c(c2)OCO3)C1 (stereo unspecified) | 117% |
| Cc1ccc(N(C)C(=O)Cn2cc(S(=O)(=O)N3CCCC3)c(S(=O)(=O)N3CCCC3)c2)cc1 | 73% |
| COc1cc(C2Nc3c(C)cc(C)cc3-c3cc(C)nn32)cc(OC)c1O (stereo unspecified) | 97% |
| CCCS(=O)(=O)N1CCN(Cc2ccc(OC)c(OCC)c2)CC1 | 103% |
